The panel holds about 79,000 compounds, 15% with a hit somewhere; the sample as a whole holds those more often. Values without a mark were called inactive. Calls of active or inactive are those of the source. Cut-off read from the data, not from the text of the source: active = growth inhibition above about 70%; inactive = the rest.
How the values were obtained:
[1] = NCI Yeast Anticancer Drug Screen. Data for the rad50 strain (AID 155);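 note: 0% = growth of vehicle-only cultures of the same strain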; conditions: S. cerevisiae rad50 strain growth inhibition, hits give high values
Procedure, shortened: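 Growth of the mutant yeast was measured after compound exposure and referenced to vehicle-treated cultures.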

[2] = NCI Yeast Anticancer Drug Screen. Data for the mec2-1 strain (AID 157); conditions: S. cerevisiae mec2-1 strain, hits give high values
Procedure, shortened: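 Vehicle-treated cultures served as reference for growth inhibition of compound-exposed mec2-1 yeast.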

[3] = NCI Yeast Anticancer Drug Screen. Data for the sgs1 mgt1 strain (AID 161);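 note: 0% = growth of cultures given vehicle only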; conditions: S. cerevisiae sgs1 mgt1 strain, hits give high values
Procedure, shortened: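 Mutant yeast exposed to compound; growth scored against vehicle-only wells.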

[4] = NCI Yeast Anticancer Drug Screen. Data for the bub3 strain (AID 167); conditions: S. cerevisiae bub3 mutant strain, hits give high values
Procedure, shortened: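 Whole-cell yeast assay. The mutant strain was incubated with compounds, and growth inhibition was determined by comparison with vehicle-treated cells.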

[5] = NCI Yeast Anticancer Drug Screen. Data for the mlh1 rad18 strain (AID 175); conditions: S. cerevisiae mlh1 rad18 strain growth inhibition, hits give high values
Procedure, shortened: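 Vehicle-treated cultures served as the reference for growth inhibition in a yeast strain carrying DNA damage repair alterations exposed to each compound.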

[6] = NCI Yeast Anticancer Drug Screen. Data for the cln2 rad14 strain (AID 165);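 note: 0% = growth equal to vehicle treated cultures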; conditions: S. cerevisiae cln2 rad14 strain, hits give high values
Procedure, shortened: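 Each compound was tested on cln2 rad14 yeast. Inhibition of growth was calculated against vehicle-exposed controls.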

[7] = at 5.0 µM (retest, dose inferred, filed as 0.5)
[8] = at 50.0 µM (retest, dose inferred, filed as 5.0)

For O/N=C1/C(=C/c2ccc(Cl)c(Cl)c2)CCCC1C(NO)c1ccc(Cl)c(Cl)c1 (stereo not drawn), which growth inhibition [1, 7] is on record?
Its growth inhibition is 17%.

And the growth inhibition [1, 8]?
Its growth inhibition is 96% (active).

And the growth inhibition ([1]; at 50.0 µM)?
Its growth inhibition is 64%.

And the growth inhibition [2, 7]?
Its growth inhibition is -1%.

And the growth inhibition [2, 8]?
Its growth inhibition is 98% (active).

What about the growth inhibition ([2]; at 50.0 µM) of the same compound?
The growth inhibition was 1.9%.

And the growth inhibition [3, 7]?
Its growth inhibition is 2%.

And the growth inhibition [3, 8]?
Its growth inhibition is 96% (active).

What about the growth inhibition ([3]; at 50.0 µM) of the same compound?
Its growth inhibition is 25.2%.

And the growth inhibition [4, 7]?
The growth inhibition was -1%.

What about the growth inhibition [4, 8] of the same compound?
The growth inhibition was 96% (active).

And the growth inhibition ([4]; at 50.0 µM)?
Its growth inhibition is 21.6%.

What about the growth inhibition [5, 7] of the same compound?
Its growth inhibition is 1%.

What about the growth inhibition [5, 8] of the same compound?
The growth inhibition was 97% (active).

What about the growth inhibition ([5]; at 50.0 µM) of the same compound?
Its growth inhibition is 79% (active).

For OCc1c(-c2cccc3ccccc23)sc(-c2cccc3ccccc23)c1CO, which growth inhibition [1, 7] is on record?
Its growth inhibition is 59%.

What about the growth inhibition [1, 8] of the same compound?
Its growth inhibition is 74% (active).

And the growth inhibition ([1]; at 50.0 µM)?
Its growth inhibition is 90% (active).

What about the growth inhibition [2, 7] of the same compound?
Its growth inhibition is 20%.

What about the growth inhibition [2, 8] of the same compound?
The growth inhibition was 85% (active).

What about the growth inhibition ([2]; at 50.0 µM) of the same compound?
The growth inhibition was 92.8% (active).

What about the growth inhibition [6, 7] of the same compound?
Its growth inhibition is 63%.

And the growth inhibition [6, 8]?
Its growth inhibition is 81% (active).

What about the growth inhibition ([6]; at 50.0 µM) of the same compound?
Its growth inhibition is 86.6% (active).

What about the growth inhibition [4, 7] of the same compound?
The growth inhibition was 39%.

What about the growth inhibition [4, 8] of the same compound?
Its growth inhibition is 82% (active).

And the growth inhibition ([4]; at 50.0 µM)?
Its growth inhibition is 86.5% (active).

And the growth inhibition [5, 7]?
Its growth inhibition is 65%.

And the growth inhibition [5, 8]?
The growth inhibition was 70% (active).

And the growth inhibition ([5]; at 50.0 µM)?
The growth inhibition was 88.4% (active).

For COc1cc(/C=C2\Sc3scc(-c4cccc([N+](=O)[O-])c4)[n+]3C2=O)cc(OC)c1OC, which growth inhibition [1, 7] is on record?
Its growth inhibition is 1%.

And the growth inhibition [1, 8]?
The growth inhibition was 94% (active).

And the growth inhibition ([1]; at 50.0 µM)?
Its growth inhibition is 99% (active).

And the growth inhibition [2, 7]?
The growth inhibition was -1%.

What about the growth inhibition [2, 8] of the same compound?
The growth inhibition was 82% (active).

What about the growth inhibition ([2]; at 50.0 µM) of the same compound?
The growth inhibition was 99% (active).

What about the growth inhibition [3, 7] of the same compound?
The growth inhibition was 13%.

What about the growth inhibition [3, 8] of the same compound?
Its growth inhibition is 40%.

What about the growth inhibition ([3]; at 50.0 µM) of the same compound?
Its growth inhibition is 86.2% (active).

What about the growth inhibition [6, 7] of the same compound?
Its growth inhibition is -26%.

What about the growth inhibition [6, 8] of the same compound?
Its growth inhibition is 91% (active).

What about the growth inhibition ([6]; at 50.0 µM) of the same compound?
Its growth inhibition is 98.4% (active).

What about the growth inhibition [4, 7] of the same compound?
Its growth inhibition is -10%.

What about the growth inhibition [4, 8] of the same compound?
Its growth inhibition is 95% (active).

And the growth inhibition ([4]; at 50.0 µM)?
Its growth inhibition is 99.1% (active).

What about the growth inhibition [5, 7] of the same compound?
The growth inhibition was 5%.

And the growth inhibition [5, 8]?
The growth inhibition was 73% (active).

And the growth inhibition ([5]; at 50.0 µM)?
The growth inhibition was 99% (active).

With Cc1cc2c(cc1O)CC[C@@H]1[C@@H]2CC[C@]2(C)[C@@H](O)CC[C@@H]12 as the compound, how does the growth inhibition [1, 7] read?
The growth inhibition was -29%.

What about the growth inhibition [1, 8] of the same compound?
The growth inhibition was -27%.

And the growth inhibition ([1]; at 50.0 µM)?
Its growth inhibition is 38.5%.

And the growth inhibition [2, 7]?
Its growth inhibition is -25%.

What about the growth inhibition [2, 8] of the same compound?
Its growth inhibition is -16%.

And the growth inhibition ([2]; at 50.0 µM)?
The growth inhibition was 35.2%.

And the growth inhibition [6, 7]?
Its growth inhibition is -9%.

What about the growth inhibition [6, 8] of the same compound?
The growth inhibition was -17%.

And the growth inhibition ([6]; at 50.0 µM)?
The growth inhibition was 50.2%.

What about the growth inhibition [4, 7] of the same compound?
Its growth inhibition is -42%.

What about the growth inhibition [4, 8] of the same compound?
The growth inhibition was -29%.

And the growth inhibition ([4]; at 50.0 µM)?
The growth inhibition was 37.5%.

What about the growth inhibition [5, 7] of the same compound?
The growth inhibition was -35%.

What about the growth inhibition [5, 8] of the same compound?
The growth inhibition was -22%.

And the growth inhibition ([5]; at 50.0 µM)?
Its growth inhibition is 50%.

Which results are given for CC(C)C(Sc1nc(-c2ccccc2)c(-c2ccccc2)[nH]1)c1n[nH]c(=S)n1-c1ccccc1 (stereo not drawn)?
growth inhibition [1, 7]: -1%; growth inhibition [1, 8]: 97% (active); growth inhibition ([1]; at 50.0 µM): 95.8% (active); growth inhibition [2, 7]: 12%; growth inhibition [2, 8]: 98% (active); growth inhibition ([2]; at 50.0 µM): 97.1% (active); growth inhibition [3, 7]: -13%; growth inhibition [3, 8]: 98% (active); growth inhibition ([3]; at 50.0 µM): 96.8% (active); growth inhibition [4, 7]: -1%; growth inhibition [4, 8]: 98% (active); growth inhibition ([4]; at 50.0 µM): 96.9% (active); growth inhibition [5, 7]: -3%; growth inhibition [5, 8]: 97% (active); growth inhibition ([5]; at 50.0 µM): 95.9% (active)

Source: PubChem BioAssay (NCI)
